Experimental data from PubChem BioAssay (NCI).
About 83,000 compounds went through this panel and 20% of them were active in at least one assay; those are over-represented in the sample as a whole.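 Cell lines were cultured in 96-well plates, exposed to a single compound concentration, and assessed for percent growth 48 hours later.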 Calls of active or inactive are those of the source. How the source made its calls: active means growth percent below 10; inactive means the rest.

Assays:
Assay in all cases: NCI-60 one-dose screen, 48 h (100 = growth as untreated, 0 = no growth, -100 = all killed)
SK-MEL-2 melanoma = settings: 10 µM unless noted
EKVX NSCLC = settings: 10 µM
SN12C renal = settings: 10 µM unless noted
UO-31 renal = settings: 10 µM unless noted
TK-10 renal = settings: 10 µM unless noted
ACHN renal = settings: 10 µM unless noted
CAKI-1 renal = settings: 10 µM unless noted
A498 renal = settings: 10 µM unless noted
CCRF-CEM leukemia = settings: 10 µM
MOLT-4 leukemia = settings: 10 µM unless noted
SR leukemia = settings: 10 µM unless noted
RPMI-8226 leukemia = settings: 10 µM unless noted
OVCAR-8 ovarian = settings: 10 µM unless noted
OVCAR-5 ovarian = settings: 10 µM unless noted
OVCAR-4 ovarian = settings: 10 µM unless noted
SK-OV-3 ovarian = settings: 10 µM unless noted
IGROV1 ovarian = settings: 10 µM unless noted
OVCAR-3 ovarian = settings: 10 µM unless noted
HS 578T breast = settings: 10 µM unless noted
NCI/ADR-RES ovarian = settings: 10 µM unless noted

Measured: growth

COc1cccc2c1nc1cccc(OC)c1[n+]2[O-]
active: UO-31 renal -0.522% | ACHN renal 2.52% | CCRF-CEM leukemia 3.09% | MOLT-4 leukemia -1.14% | SR leukemia -0.211% | IGROV1 ovarian -73.4%
inactive: SK-MEL-2 melanoma 35.6% | EKVX NSCLC 57.8% | SN12C renal 43.7% | TK-10 renal 75.8% | CAKI-1 renal 52.8% | A498 renal 65.4% | RPMI-8226 leukemia 51.1% | OVCAR-8 ovarian 41.7% | OVCAR-5 ovarian 23.3% | OVCAR-4 ovarian 69.7% | SK-OV-3 ovarian 29% | OVCAR-3 ovarian 101% | HS 578T breast 80% | NCI/ADR-RES ovarian 37.4%

COc1cc(N)c2nccc(C)c2c1OC
inactive: SK-MEL-2 melanoma 103% | EKVX NSCLC 92.7% | SN12C renal 98.8% | UO-31 renal 164% | TK-10 renal 116% | ACHN renal 110% | CAKI-1 renal 98.4% | A498 renal 93.5% | CCRF-CEM leukemia 101% | MOLT-4 leukemia 80.6% | SR leukemia 55.5% | RPMI-8226 leukemia 144% | OVCAR-8 ovarian 96.4% | OVCAR-5 ovarian 107% | OVCAR-4 ovarian 94.4% | SK-OV-3 ovarian 108% | IGROV1 ovarian 385% | OVCAR-3 ovarian 111% | HS 578T breast 104% | NCI/ADR-RES ovarian 131%

CC(=O)Nc1nc(C)c(C(=O)N/N=C/N2CCOCC2)s1
inactive: SK-MEL-2 melanoma 34.1% | EKVX NSCLC 122% | SN12C renal 105% | UO-31 renal 89% | TK-10 renal 103% | ACHN renal 104% | CAKI-1 renal 140% | A498 renal 110% | CCRF-CEM leukemia 76.3% | MOLT-4 leukemia 188% | SR leukemia 169% | RPMI-8226 leukemia 116% | OVCAR-8 ovarian 115% | OVCAR-5 ovarian 106% | OVCAR-4 ovarian 119% | SK-OV-3 ovarian 110% | IGROV1 ovarian 70.3% | OVCAR-3 ovarian 104% | HS 578T breast 97.6% | NCI/ADR-RES ovarian 120%

COc1cccc(Cn2cc3c(c2)-c2oncc2CC3)c1
inactive: SK-MEL-2 melanoma 35.5% | EKVX NSCLC 27.2% | SN12C renal 34.5% | UO-31 renal 38.8% | TK-10 renal 69.4% | ACHN renal 42.7% | CAKI-1 renal 13.9% | A498 renal 36.4% | CCRF-CEM leukemia 15.2% | MOLT-4 leukemia 26.6% | SR leukemia 13.8% | RPMI-8226 leukemia 37.6% | OVCAR-8 ovarian 32.3% | OVCAR-5 ovarian 42.6% | OVCAR-4 ovarian 50.9% | IGROV1 ovarian 20.1%
active: SK-OV-3 ovarian 1.4% | OVCAR-3 ovarian -30.4% | HS 578T breast 8.85% | NCI/ADR-RES ovarian 6.75%

OCC(O)C(O)CC1SCCS1 (centres undefined)
inactive: SK-MEL-2 melanoma 107% | EKVX NSCLC 97.2% | SN12C renal 97.9% | UO-31 renal 78% | TK-10 renal 96.5% | ACHN renal 103% | CAKI-1 renal 98% | A498 renal 101% | CCRF-CEM leukemia 90.6% | MOLT-4 leukemia 84.8% | SR leukemia 103% | RPMI-8226 leukemia 122% | OVCAR-8 ovarian 96.3% | OVCAR-5 ovarian 106% | OVCAR-4 ovarian 112% | SK-OV-3 ovarian 103% | IGROV1 ovarian 107% | OVCAR-3 ovarian 101% | HS 578T breast 106% | NCI/ADR-RES ovarian 102%

Brc1c(-c2ccncc2)nc2n1CCS2
inactive: SK-MEL-2 melanoma 92.7% | EKVX NSCLC 110% | SN12C renal 91.7% | UO-31 renal 94.5% | TK-10 renal 97.5% | ACHN renal 87.7% | CAKI-1 renal 90.2% | A498 renal 77.6% | MOLT-4 leukemia 87.3% | SR leukemia 52.9% | RPMI-8226 leukemia 60.2% | OVCAR-8 ovarian 94.6% | OVCAR-5 ovarian 102% | OVCAR-4 ovarian 109% | SK-OV-3 ovarian 116% | OVCAR-3 ovarian 97.6% | HS 578T breast 117% | NCI/ADR-RES ovarian 107%
active: CCRF-CEM leukemia -8.76% | IGROV1 ovarian 0.69%

CCCC(CCC)Oc1ccc(CCCC2=C(O)c3ccccc3C(=O)C2=O)cc1
inactive: SK-MEL-2 melanoma 27.7% | EKVX NSCLC 26.3% | SN12C renal 45.5% | UO-31 renal 47.3% | TK-10 renal 36.2% | ACHN renal 29.9% | CAKI-1 renal 64.4% | A498 renal 31% | CCRF-CEM leukemia 36.1% | MOLT-4 leukemia 38.1% | SR leukemia 38.9% | RPMI-8226 leukemia 22.5% | OVCAR-8 ovarian 34.2% | OVCAR-5 ovarian 17.2% | OVCAR-4 ovarian 25.1% | SK-OV-3 ovarian 37.5% | IGROV1 ovarian 46.7% | OVCAR-3 ovarian 40.8% | HS 578T breast 34.6% | NCI/ADR-RES ovarian 28.7%

CCCOC(=O)c1c(C)n(C)c2scc[n+]12
active: CCRF-CEM leukemia -67.1% | MOLT-4 leukemia -44.4%
inactive: SK-MEL-2 melanoma 76.4% | EKVX NSCLC 43% | SN12C renal 92.4% | UO-31 renal 81.3% | TK-10 renal 104% | ACHN renal 85.8% | CAKI-1 renal 58.7% | A498 renal 48.8% | SR leukemia 13.6% | RPMI-8226 leukemia 54.8% | OVCAR-8 ovarian 72.8% | OVCAR-5 ovarian 75.1% | OVCAR-4 ovarian 73.8% | SK-OV-3 ovarian 93.9% | IGROV1 ovarian 15.9% | OVCAR-3 ovarian 71.2% | HS 578T breast 77.6% | NCI/ADR-RES ovarian 78.9%

CC(C)(C)c1ccc([I+]c2ccc(C(C)(C)C)cc2)cc1
inactive: EKVX NSCLC 15.6% | UO-31 renal 62.8% | TK-10 renal 23.5% | ACHN renal 47.3% | CAKI-1 renal 87.6% | MOLT-4 leukemia 12.1% | OVCAR-5 ovarian 49.6% | OVCAR-4 ovarian 18.3% | SK-OV-3 ovarian 30.3% | IGROV1 ovarian 20.9% | HS 578T breast 29.1% | NCI/ADR-RES ovarian 90.2%
active: SK-MEL-2 melanoma -2.7% | SN12C renal 3.97% | A498 renal -2.59% | CCRF-CEM leukemia 9.22% | SR leukemia 5.64% | RPMI-8226 leukemia -19.9% | OVCAR-8 ovarian 7.15% | OVCAR-3 ovarian 2.92%

Cc1nn(-c2ccccc2)c(N)c1N=C1NC(=O)/C(=C/c2ccc(Cl)cc2)S1
inactive: SK-MEL-2 melanoma 100% | EKVX NSCLC 90.8% | SN12C renal 85.8% | UO-31 renal 73% | TK-10 renal 104% | ACHN renal 87.3% | CAKI-1 renal 66.8% | A498 renal 68.6% | CCRF-CEM leukemia 68.2% | MOLT-4 leukemia 87.9% | SR leukemia 34.1% | RPMI-8226 leukemia 49.5% | OVCAR-8 ovarian 91.6% | OVCAR-5 ovarian 86.6% | OVCAR-4 ovarian 75.2% | SK-OV-3 ovarian 88% | IGROV1 ovarian 104% | OVCAR-3 ovarian 68.8% | HS 578T breast 93.1% | NCI/ADR-RES ovarian 92.2%

COC(c1ccccc1)C(Br)C(=O)c1ccccc1 (centres undefined)
inactive: SK-MEL-2 melanoma 95.7% | EKVX NSCLC 103% | SN12C renal 94.3% | UO-31 renal 75.8% | TK-10 renal 91.5% | ACHN renal 94.6% | CAKI-1 renal 85% | A498 renal 98.6% | CCRF-CEM leukemia 69.9% | MOLT-4 leukemia 98% | SR leukemia 79.7% | RPMI-8226 leukemia 90.6% | OVCAR-8 ovarian 92.1% | OVCAR-5 ovarian 108% | OVCAR-4 ovarian 93.1% | IGROV1 ovarian 96.6% | OVCAR-3 ovarian 115% | HS 578T breast 111% | NCI/ADR-RES ovarian 104%
